CDK5 p35 inh = inhibitors of human CDK5/p35 kinase; 330,000 tested, 0.01% active; Recombinant CDK5/p35, ADP-Glo luminescence, 60 min; inhibition, % at 10 µM; AID 488839; Q00535+Q15078;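 active means highest replicate inhibition of at least 50% and at least 75% of replicates reaching 50%; inconclusive means only one of the two criteria met; inactive means both criteria failed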
Target sequence (Q00535 whole entry, looked up): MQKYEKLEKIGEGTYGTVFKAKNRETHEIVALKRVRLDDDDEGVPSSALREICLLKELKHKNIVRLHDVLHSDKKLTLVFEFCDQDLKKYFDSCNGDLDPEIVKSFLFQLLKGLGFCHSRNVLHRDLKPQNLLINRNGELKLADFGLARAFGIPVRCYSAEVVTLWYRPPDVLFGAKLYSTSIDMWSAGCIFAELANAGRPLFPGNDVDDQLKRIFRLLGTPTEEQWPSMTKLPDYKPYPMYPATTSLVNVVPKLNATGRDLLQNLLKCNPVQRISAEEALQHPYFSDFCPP
Target sequence (Q15078 whole entry, looked up): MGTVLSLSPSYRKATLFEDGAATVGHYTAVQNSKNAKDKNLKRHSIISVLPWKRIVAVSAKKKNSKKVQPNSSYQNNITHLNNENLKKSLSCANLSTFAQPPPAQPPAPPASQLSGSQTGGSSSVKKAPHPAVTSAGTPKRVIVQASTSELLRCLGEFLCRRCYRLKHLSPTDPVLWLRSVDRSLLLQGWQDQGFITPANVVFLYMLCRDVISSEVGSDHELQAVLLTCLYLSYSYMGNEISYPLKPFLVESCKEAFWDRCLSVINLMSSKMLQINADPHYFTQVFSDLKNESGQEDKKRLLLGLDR
SMARCA2 act = increases SMARCA2 function in MMTV reporter cells; AID 652017; activation, % at 9.1 µM; 370,000 tested, 1% active; MG213 cells, MMTV-luciferase reporter, dexamethasone, overnight; in the data active means activation above about 7.8%
Rtt109 HAT inh = C. albicans Rtt109 histone acetyltransferase inhibition | Q5AAJ8 | purified Rtt109/Vps75, ThioGlo CoA-SH fluorescence, 4 h | 330,000 tested, 0.16% active | inhibition, % at 34.9 µM;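 active means inhibition of at least 50% in every replicate; inconclusive means best replicate reaches 50% inhibition but some replicates fall short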
esBAF inh = blocks esBAF chromatin remodeling in mouse ES cells; 350,000 tested, 2% active; AID 602393; Bmi1-luciferase knock-in reporter, 24 h; 100% = twice the neutral-well signal; reporter increase, % at 12.5 µM; in the data active means activation above about 40%; inconclusive means no clear call, values can overlap the other calls;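 further: a rise in the Bmi1 reporter signal indicates esBAF inhibition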
DYRK1A inh = Dyrk1A (rat) kinase inhibition; ADP-Glo luminescence, NFATc1 peptide; inhibition, % at 12.5 µM; 310,000 tested, 0.43% active; AID 504441; in the data active means inhibition above about 50%
dFosB activator = activators of mouse delta FosB homodimer; P13346; purified delta FosB, TAMRA-CDK5 oligo fluorescence polarization; percent of positive-control signal above neutral wells; activation, % at 25 µM; 340,000 tested, 0.99% active; AID 493131;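 active means mean activation above about 17%, with every replicate also reaching it, limit read from the data, passing the limit was not always enough; inconclusive means only one of the two conditions met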
SMARCA2 act conf = SMARCA2 activation, confirmation screen; shares compounds with SMARCA2 act; MG213 cells, MMTV-luciferase with dexamethasone, luminescence, overnight; MG213 cells expressing E1A, Rb sequestered; DMSO wells 0%, reference activator 100%; activation, % at 9.1 µM; 3,500 tested, 30% active; AID 652260;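 active means activation above its plate's cutoff, the mean activation of tested wells plus 3 SD, cut at about 7.9% in these data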
VP16 Luc act = counter-screen for SMARCA2 activators: GAL4-VP16 luciferase reporter activation; 3,500 tested, 41% active; HEK293 GAL4-VP16 pG5luc reporter, luciferase luminescence; scaled: DMSO wells 0%, SAHA wells 100%; activation, % at 9.1 µM; shares compounds with SMARCA2 act;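 active means activation above the solvent-only control well mean plus 3 SD, averaged across control plates, cut at about 5.2% in these data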
Numbers stand for hits; . = inactive; ? = inconclusive; / = no result shown. Hits are enriched below; roughly 3.2% of the tested compounds scored in any of these assays.

SMILES | CDK5 p35 inh | SMARCA2 act | Rtt109 HAT inh | esBAF inh | DYRK1A inh | dFosB activator | SMARCA2 act conf | VP16 Luc act
CN(C)C(=O)N1CCN(c2nc(-c3ccccc3)cs2)CC1 | . | 11.2 | . | . | . | . | . | 5.9
c1cc(-c2cc3cc4c(cc3cn2)OCO4)cs1 | . | 8.9 | . | 77 | . | . | . | 7.9
O=C(Nc1cccc(F)c1)c1ccccc1-c1ccccc1 | . | 9.0 | . | / | . | . | . | .
C[C@@H]1CN([C@@H](C)CO)C(=O)Cc2cc(NS(=O)(=O)c3ccc(F)cc3)ccc2O[C@@H]1CN(C)C(=O)NC1CCCCC1 | / | / | / | . | / | / | / | /
Cc1nc2ccc(Cl)cc2nc(C)/c1=N\O | . | 8.1 | . | . | . | . | 9.7 | 8.7
COc1ccc(C(=O)Nc2ccc3c(c2)C(=O)N(C)C[C@H](OC)[C@H](C)CN(C(C)=O)[C@H](C)CO3)cc1 | / | / | / | . | / | / | / | /
COc1ccc(NC(=O)c2sc(SC)nc2N)cc1 | . | 11 | . | . | . | . | . | .
COCc1cn(CC[C@H]2CC[C@H](NC(=O)Nc3ccc(F)cc3)[C@@H](CO)O2)nn1 | / | / | / | . | / | / | / | /
O=C(CS(=O)c1ccc(C(F)(F)F)cc1[N+](=O)[O-])Oc1ccccc1 (configuration not stated) | . | 16 | . | / | . | . | . | .
Cc1ccccc1-c1cc2nc(NCc3ccncc3)n(C)c(=O)c2s1 | / | 11 | / | . | / | / | . | .
COc1ccc(NC(=O)N(C)C[C@@H]2Oc3ccc(NS(=O)(=O)c4ccc(F)cc4)cc3CC(=O)N([C@H](C)CO)C[C@H]2C)cc1 | / | / | / | . | / | / | / | /
CCOC(=O)c1nn(-c2ccc3c(c2)OCCO3)cc1O | . | 11 | . | . | / | . | 8.3 | 12
O=C(NCC[C@H]1CC[C@@H](NS(=O)(=O)c2cccc(F)c2)[C@H](CO)O1)C1CCCCC1 | / | / | / | . | / | / | / | /
O=Cc1ccc2noc(-c3ccc(Cl)cc3)c2c1 | . | 17 | . | . | . | . | 11 | .
OCc1cn(-c2ccccc2)nc1-c1cc2ccccc2o1 | . | 11.5 | . | ? | . | . | . | 8.6
COc1cc(C(=O)Nc2nc3ccc4nc(C)sc4c3s2)cc(OC)c1OC | . | . | . | . | . | . | / | /
CN(CC(=O)Nc1cccc(F)c1)C(=O)c1ccc(OCc2cn3ccccc3n2)cc1 | . | . | . | . | . | . | / | /
Cc1noc(C)c1NC(=O)N(C)C[C@@H]1Oc2ncc(C#CCN(C)C)cc2C(=O)N([C@@H](C)CO)C[C@H]1C | / | / | / | . | / | / | / | /
O=C(Nc1cccnc1Cl)c1ccc(Cl)cc1 | . | . | . | ? | . | . | / | /
COc1ccc(NC(=O)Nc2ccccc2F)cc1 | . | . | . | . | . | . | / | /
c1ccc(-c2ccc(-c3ccncn3)cc2)cc1 | . | 9.1 | . | / | . | . | . | 7.6
COc1ccc(C(=O)NCCN(C)C)c2nc3ccccc3cc12 | . | 12 | . | / | . | . | 95 | 7.3
COc1nc(C)nc2c1sc1nc3c(cc12)COC(C)(C)C3 | . | 10 | . | . | . | . | . | 13
CCN(CC)CCC(=O)Nc1cccc2c1C(=O)c1ccccc1C2=O | . | 33 | . | . | . | 35 | 95 | .
COc1ccc(-c2cc(-c3nnc4sc(-c5cccs5)nn34)[nH]n2)cc1 | / | 8.5 | / | / | / | / | . | 8.1
SMILES | CDK5 p35 inh | SMARCA2 act | Rtt109 HAT inh | esBAF inh | DYRK1A inh | dFosB activator | SMARCA2 act conf | VP16 Luc act
O=C(Nc1ccccc1)Nc1nccs1 | . | 9.0 | . | / | . | . | . | .
Nn1c(SCC(=O)Nc2nccs2)nnc1-c1cc(-c2ccccc2)n[nH]1 | / | 9.6 | / | / | / | / | . | .
COc1ccc(Nc2cc(C)c3ccc(O)cc3n2)cc1 | . | . | . | . | . | . | / | /
C[C@@H]1CCCCO[C@H](CN(C)C(=O)CCCN(C)C)[C@@H](C)CN([C@@H](C)CO)C(=O)c2cc(NC(=O)Nc3cccc4ccccc34)ccc2O1 | / | / | / | . | / | / | / | /
C[C@@H]1CN([C@@H](C)CO)C(=O)c2cc(NS(C)(=O)=O)ccc2O[C@@H](C)CCCCO[C@@H]1CN(C)S(=O)(=O)c1ccccc1 | / | / | / | . | / | / | / | /
CCNc1nc(NCC)nc(SCCOc2ccc(C)cc2)n1 | . | 9.6 | . | / | / | . | . | .
Cn1c(N)c(C(=O)/C=C/c2ccccc2)c(=O)[nH]c1=O | . | 12 | . | / | . | . | . | 9.4
CCc1ccc(/C=N/Nc2ncnc3nc[nH]c23)cc1 | . | 8.3 | . | . | . | . | . | 13
CC12CCC(c3c(C(=O)O)nn(-c4ccccc4)c31)C2(C)C (configuration not stated) | . | 9.4 | . | . | . | . | . | .
CCOCCCNC(=O)/C(C#N)=C/c1ccc([N+](=O)[O-])o1 | . | 12 | . | . | . | . | . | .
C=CCN1CCc2c(cc(O)c(O)c2Cl)C(c2ccccc2)C1 (configuration not stated) | . | 9.2 | . | . | . | . | . | .
Clc1ccc2nc(-c3cccc(Br)c3)c(Cc3ccsc3)n2c1 | / | 8.9 | / | . | / | / | . | .
COc1ccc(NC(=O)Nc2ccccn2)cc1OC | . | . | . | . | . | . | / | /
Cc1ccc(-c2nc3ccc(C)cn3c2CC2CCCCC2)cc1 | / | 8.1 | / | / | / | / | . | 5.1
O=c1c2ccccc2nc2c3ccccc3c(NCc3ccco3)nn12 | . | 13 | . | / | . | . | 10 | .
C=C(C)C(=O)Oc1ccc(N=Nc2ccc(C)cc2)ccc1=O | / | 19 | / | . | / | / | . | 9.1
COC(=O)c1ccc(-c2nc(-c3cccs3)no2)cc1 | . | 11 | . | . | . | . | . | 8.1
CC(C)C[C@H]1CN([C@@H](Cc2ccc(O)cc2)CN2CCCC2CN2C(=S)NC[C@@H]2Cc2ccccc2)C(=S)N1CC1CCCCC1 (some centres not stated) | / | 8.0 | / | / | / | / | . | .
CCOC(=O)C1=C(C)N=c2s/c(=C/c3ccc(OCC(=O)O)cc3)c(=O)n2C1c1cc(OC)c(OC)c(OC)c1 (configuration not stated) | . | 9.1 | 68.3 | . | . | . | . | .
C[C@H]1CN([C@@H](C)CO)C(=O)c2c(c3ccccc3n2C)-c2ccccc2CO[C@H]1CN(C)S(=O)(=O)c1ccccc1C#N | / | / | / | . | / | / | / | /
COc1ccc(NC(=O)Nc2ccc3c(c2)C(=O)N([C@H](C)CO)C[C@@H](C)[C@@H](CN(C)S(=O)(=O)c2ccc(F)cc2)O3)cc1 | / | / | / | . | / | / | / | /
COC(=O)c1c(-c2cccnc2)csc1NC(=O)c1cc(C)on1 | . | 10 | . | . | . | . | 19 | 14
COc1ccc(CN2CCNC(=O)C2CC(=O)O)cc1OC (configuration not stated) | . | 12 | . | . | . | . | . | .
Nc1nc2c(C(=O)N3CCOCC3)nnn2c2ccccc12 | . | 11 | . | . | / | . | . | 9.1
O=c1oc(CCCO)cc2ccc(Br)cc12 | . | . | . | . | . | . | / | /

High-throughput results: PubChem BioAssay, several laboratories
